Measured values published in the supplement of paper PMC3334620.
The full ranking holds about 33,000 sequences; the median of “E-score (-0.5 to 0.5)” is about -0.054, and the highest 2% start at about 0.35. For the sample, the highest values were picked, then their nearest neighbours and some sequences at random.

These sequences were tested against T1, Stb5 (UniProt P38699) (assay: PBM E-score (8-mer binding enrichment) (E-score (-0.5 to 0.5)); higher = stronger / more preferred TF binding). Details: protein concentration: 200 nM; construct: GST-full length.
T1 sequence: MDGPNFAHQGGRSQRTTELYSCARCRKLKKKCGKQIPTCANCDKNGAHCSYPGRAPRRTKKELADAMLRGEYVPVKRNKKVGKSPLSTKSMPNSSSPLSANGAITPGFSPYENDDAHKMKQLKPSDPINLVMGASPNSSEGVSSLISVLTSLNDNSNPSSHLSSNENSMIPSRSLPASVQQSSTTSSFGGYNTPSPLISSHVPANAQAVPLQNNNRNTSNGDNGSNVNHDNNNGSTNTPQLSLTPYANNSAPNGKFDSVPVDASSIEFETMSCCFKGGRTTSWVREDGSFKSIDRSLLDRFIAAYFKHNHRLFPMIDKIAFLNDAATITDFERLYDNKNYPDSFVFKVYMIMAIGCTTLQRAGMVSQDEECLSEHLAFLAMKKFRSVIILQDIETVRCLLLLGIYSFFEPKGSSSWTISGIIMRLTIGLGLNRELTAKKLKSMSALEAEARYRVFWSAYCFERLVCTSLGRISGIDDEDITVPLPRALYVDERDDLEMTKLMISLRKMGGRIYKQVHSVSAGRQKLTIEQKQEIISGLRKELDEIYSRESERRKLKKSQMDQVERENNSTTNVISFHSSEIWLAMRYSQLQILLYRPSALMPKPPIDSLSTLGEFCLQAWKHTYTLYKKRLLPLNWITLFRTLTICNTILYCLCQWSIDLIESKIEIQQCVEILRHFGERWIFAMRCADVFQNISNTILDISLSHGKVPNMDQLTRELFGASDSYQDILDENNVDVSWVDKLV
Procedure: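 Universal 'all 10-mer' protein binding microarrays (Agilent AMADID 015681) probed with GST-tagged S. cerevisiae TFs (full-length or DBD) made by in vitro transcription/translation (PURExpress), about 100-200 nM. Bound TF was detected with fluorescent anti-GST. Each ungapped 8-mer (which stands for itself and its reverse complement) is scored by the PBM enrichment score (E-score), a modified Wilcoxon-Mann-Whitney statistic from -0.5 to +0.5, computed with the Universal PBM Analysis Suite. Scale: above 0.35 generally sequence-specific binding.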

Sequence	PBM E-score
GACCGAAC	0.145
AGACAGGG	-0.161
ACCGCAGT	0.206
TGAACTAA	-0.153
AGGGAGAC	-0.0822
CGCATCAA	0.126
GACGGACC	0.316
AACACCTG	0.179
ACCGCTCT	0.226
GTACCGAA	0.145
ACTCTCTA	-0.205
AGAGAAGC	-0.27
ACTCCGAA	0.328
CGGAACTA	0.44
GTACCGAC	0.382
ACGGGAAG	-0.0191
AAAGCGGG	0.297
CCCGACCC	0.247
ACAGGTCA	-0.136
GTGGGTTA	-0.0789
CTCCGCCA	0.293
CAGCGTAG	-0.0828

Sequence	PBM E-score
CTATGCGC	0.116
CTCGCCGC	0.0978
CAGTTCCG	0.0961
CGGACACA	0.356
GGGGTGAC	0.0132
AACACCGG	0.474
AGCCGATA	0.0102
AACGACGT	-0.0504
ATAGACAA	-0.202
TGCGGACA	0.286
CCGGGTTC	0.24
TGTATACA	0.0199
ATACCGAC	0.398
AACACCAT	0.0943
TAGCACTA	-0.246
ACTACCGC	0.329
TATGCACA	-0.16
AGGCTCTA	-0.0942
ACCGCCGA	0.405
GAATGAAA	0.0556
AAGCACCG	0.457
CACCGGGG	0.33

Sequence	PBM E-score
ATCCGACA	0.283
GACCAATA	0.0169
GAGGTATC	-0.0164
AGACTTAC	-0.161
CGTCGTAC	0.0941
AACGCCGT	0.437
GGGGGATA	0.13
TACGCAGA	-0.163
CGGACTGA	0.359
CAGCACCG	0.313
CCCCGGTC	0.369
AACCCGAT	0.222
AACTCCGC	0.438
TGACGTCA	0.158
CGTTCGGA	0.243
ACTCGGCA	0.00054
GTCCGCAA	0.196
AAAGTAAG	-0.119
GCCGCACA	0.206
AAAGCCGT	0.324
AGGACGTA	-0.182
GGCTAGTA	-0.139

Sequence	PBM E-score
CATAGAGG	-0.173
ATTCACAC	-0.136
CGGGGACA	0.415
CCCCCGCC	0.313
GGGTTTAA	0.398
GGCCGTTA	0.213
GTGTCGGA	0.357
CAGTCTAA	0.00323
CACAGCTA	-0.125
ACAAAGCA	-0.0624
TCCGCCGA	0.346
GACACCCC	0.014
CCCTTGGC	-0.224
CATCCCGG	0.134
CACGCCGA	0.133
CATGCCGG	0.344
AATCCCGG	0.352
CGTATTAC	0.188
AACGGTGG	0.245
TGGACCAA	-0.112
